# Reference: PMC7862700, “An all-to-all approach to the identification of sequence-specific readers for epigenetic DNA modifications on cytosine”
# Assays:
# Experiment in all cases: DAPPL (digital affinity profiling via proximity ligation, sequencing); 10 mM Tris-HCl pH 7.5, 50 mM NaCl, 1 mM DTT, 4% glycerol, room temperature, 30 min; GST-TFs on glutathione beads, 16-mer random dsDNA library, 0.1% formaldehyde crosslink after washing; high values mean tight binding
# Settings in all cases: protein: recombinant; tags: N-terminal GST; dsDNA, one strand shown
# FLI1 = biological target: T1, FLI1 (Homo sapiens, UniProt Q01543 1-452)
# T1 sequence: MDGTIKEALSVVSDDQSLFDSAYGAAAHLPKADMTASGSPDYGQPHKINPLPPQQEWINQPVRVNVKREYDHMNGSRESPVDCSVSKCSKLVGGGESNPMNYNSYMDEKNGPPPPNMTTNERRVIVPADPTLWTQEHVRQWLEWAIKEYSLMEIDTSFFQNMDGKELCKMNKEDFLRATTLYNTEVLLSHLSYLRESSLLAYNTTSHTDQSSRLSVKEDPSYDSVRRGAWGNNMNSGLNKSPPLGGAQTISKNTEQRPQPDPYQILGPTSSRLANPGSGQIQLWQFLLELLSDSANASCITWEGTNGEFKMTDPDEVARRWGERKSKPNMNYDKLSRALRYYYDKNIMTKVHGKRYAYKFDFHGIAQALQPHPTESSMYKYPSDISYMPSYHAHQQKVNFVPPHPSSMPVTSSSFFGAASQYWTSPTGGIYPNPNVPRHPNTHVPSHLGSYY
# Summary of the method: (§1)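 Binding signal is defined as a hexamer's read frequency for one factor over its frequency for the tag-only sample. To obtain reads, GST-fused human transcription factors were expressed in yeast, captured on glutathione beads, barcoded with DNA and pooled with that sample. Pools met 200 nmole of a 16-mer random double-stranded DNA library in Tris/NaCl/DTT/glycerol buffer for 30 min at room temperature before washing, 0.1% formaldehyde crosslinking, proximity ligation (BsaI/T4 ligase, 1 h, 37 °C), PCR and Illumina NextSeq500 sequencing.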
# ELK1 = biological target: T2, ELK1 (Homo sapiens, UniProt P19419 1-428)
# T2 sequence: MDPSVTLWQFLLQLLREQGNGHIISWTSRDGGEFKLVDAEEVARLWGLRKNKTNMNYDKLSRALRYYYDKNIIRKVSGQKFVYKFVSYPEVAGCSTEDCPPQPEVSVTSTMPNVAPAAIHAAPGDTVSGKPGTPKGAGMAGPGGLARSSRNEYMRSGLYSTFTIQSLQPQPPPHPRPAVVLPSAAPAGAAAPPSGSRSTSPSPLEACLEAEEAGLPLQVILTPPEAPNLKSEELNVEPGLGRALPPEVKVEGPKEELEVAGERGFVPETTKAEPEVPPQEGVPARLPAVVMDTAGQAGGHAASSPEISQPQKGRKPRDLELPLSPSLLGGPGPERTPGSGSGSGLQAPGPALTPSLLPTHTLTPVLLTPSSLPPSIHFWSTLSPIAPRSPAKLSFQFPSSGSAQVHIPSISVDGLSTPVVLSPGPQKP
# Summary of the method: as §1
# GABPA = biological target: T3, GABPA (Homo sapiens, UniProt Q06546 1-454)
# T3 sequence: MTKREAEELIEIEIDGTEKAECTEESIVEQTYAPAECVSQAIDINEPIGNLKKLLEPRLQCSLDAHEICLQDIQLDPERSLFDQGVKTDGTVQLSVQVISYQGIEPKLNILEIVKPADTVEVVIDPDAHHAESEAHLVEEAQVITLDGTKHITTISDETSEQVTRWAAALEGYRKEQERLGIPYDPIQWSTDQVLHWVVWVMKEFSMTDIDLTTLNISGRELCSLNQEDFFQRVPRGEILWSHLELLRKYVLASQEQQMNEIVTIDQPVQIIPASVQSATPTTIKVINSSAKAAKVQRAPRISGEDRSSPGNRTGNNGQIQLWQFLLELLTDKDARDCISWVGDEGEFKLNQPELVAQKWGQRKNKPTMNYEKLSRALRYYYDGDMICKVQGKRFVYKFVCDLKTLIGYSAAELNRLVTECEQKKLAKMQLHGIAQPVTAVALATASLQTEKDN
# Summary of the method: as §1
# ERG = biological target: T4, ERG (Homo sapiens, UniProt P11308 1-479)
# T4 sequence: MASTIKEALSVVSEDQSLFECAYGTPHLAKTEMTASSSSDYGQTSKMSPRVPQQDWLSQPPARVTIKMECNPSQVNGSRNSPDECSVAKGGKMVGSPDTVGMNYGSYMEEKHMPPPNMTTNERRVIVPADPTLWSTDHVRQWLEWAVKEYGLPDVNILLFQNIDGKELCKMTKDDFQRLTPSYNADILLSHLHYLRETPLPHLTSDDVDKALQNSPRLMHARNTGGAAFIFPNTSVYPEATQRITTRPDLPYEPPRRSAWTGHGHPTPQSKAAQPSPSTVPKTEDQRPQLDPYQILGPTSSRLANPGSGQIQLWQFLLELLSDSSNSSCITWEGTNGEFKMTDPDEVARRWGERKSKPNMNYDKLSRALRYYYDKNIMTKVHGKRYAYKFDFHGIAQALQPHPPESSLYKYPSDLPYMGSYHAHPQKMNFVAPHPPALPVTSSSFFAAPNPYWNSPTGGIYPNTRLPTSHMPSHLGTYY
# Summary of the method: as §1
# ELF1 = ELF1 (Homo sapiens, UniProt P32519 1-619)
# Chain of ELF1 (P32519 whole entry): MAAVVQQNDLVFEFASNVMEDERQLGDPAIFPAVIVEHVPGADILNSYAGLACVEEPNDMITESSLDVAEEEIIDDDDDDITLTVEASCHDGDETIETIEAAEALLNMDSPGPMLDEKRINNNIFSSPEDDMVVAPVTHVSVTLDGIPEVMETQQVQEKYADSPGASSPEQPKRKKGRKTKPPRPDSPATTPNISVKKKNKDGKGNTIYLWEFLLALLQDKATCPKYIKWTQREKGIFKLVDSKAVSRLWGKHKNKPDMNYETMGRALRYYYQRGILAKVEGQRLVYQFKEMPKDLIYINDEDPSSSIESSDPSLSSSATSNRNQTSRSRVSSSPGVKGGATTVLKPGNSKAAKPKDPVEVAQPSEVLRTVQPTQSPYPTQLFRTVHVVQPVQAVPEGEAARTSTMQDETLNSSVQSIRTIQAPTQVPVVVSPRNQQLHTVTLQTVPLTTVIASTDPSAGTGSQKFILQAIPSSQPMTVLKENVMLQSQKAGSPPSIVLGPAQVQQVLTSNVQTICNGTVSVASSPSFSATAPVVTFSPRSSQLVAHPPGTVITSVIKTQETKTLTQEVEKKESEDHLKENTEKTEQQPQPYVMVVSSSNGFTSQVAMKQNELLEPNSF
# Summary of the method: as §1
# EHF = biological target: T5, EHF (Homo sapiens, UniProt Q9NZC4 1-300)
# T5 sequence: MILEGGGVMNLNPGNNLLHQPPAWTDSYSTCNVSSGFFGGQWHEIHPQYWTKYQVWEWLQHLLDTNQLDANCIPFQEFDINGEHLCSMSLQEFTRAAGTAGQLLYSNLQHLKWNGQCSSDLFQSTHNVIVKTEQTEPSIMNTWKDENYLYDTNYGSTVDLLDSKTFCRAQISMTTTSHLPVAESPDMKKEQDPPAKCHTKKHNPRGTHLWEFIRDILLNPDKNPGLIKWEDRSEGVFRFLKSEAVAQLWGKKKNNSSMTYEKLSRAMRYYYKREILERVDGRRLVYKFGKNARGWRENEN
# Summary of the method: as §1
# SPI1 = SPI1 (Homo sapiens, UniProt P17947 1-270)
# Summary of the method: as §1
# SPIB = SPIB (Homo sapiens, UniProt Q01892 1-262)
# Chain of SPIB (Q01892 whole entry): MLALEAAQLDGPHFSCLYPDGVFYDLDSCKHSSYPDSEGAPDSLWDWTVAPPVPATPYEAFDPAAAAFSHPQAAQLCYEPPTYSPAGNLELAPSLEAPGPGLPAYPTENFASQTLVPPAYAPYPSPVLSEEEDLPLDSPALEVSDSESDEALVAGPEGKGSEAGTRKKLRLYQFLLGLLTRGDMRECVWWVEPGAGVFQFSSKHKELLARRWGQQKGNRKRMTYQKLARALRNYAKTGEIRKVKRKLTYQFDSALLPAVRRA
# Summary of the method: as §1
# ELK3 = biological target: T6, ELK3 (Homo sapiens, UniProt P41970 1-407)
# T6 sequence: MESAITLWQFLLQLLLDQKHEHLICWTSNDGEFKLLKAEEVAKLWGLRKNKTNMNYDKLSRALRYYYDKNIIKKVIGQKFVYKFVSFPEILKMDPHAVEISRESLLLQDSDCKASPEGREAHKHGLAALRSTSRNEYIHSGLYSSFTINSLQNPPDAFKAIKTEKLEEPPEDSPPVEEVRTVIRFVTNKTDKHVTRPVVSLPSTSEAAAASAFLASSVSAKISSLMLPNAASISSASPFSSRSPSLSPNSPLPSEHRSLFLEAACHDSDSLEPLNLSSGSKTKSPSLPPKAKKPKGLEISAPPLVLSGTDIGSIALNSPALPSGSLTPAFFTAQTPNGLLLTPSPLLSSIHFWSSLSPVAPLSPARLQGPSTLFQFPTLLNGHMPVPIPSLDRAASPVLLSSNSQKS
# Summary of the method: as §1
sequence,measurement,setting,value
CTCCAA,binding signal,FLI1,"1.23 fold enrichment (6-mer frequency, TF over GST control)"
same,binding signal,ELK1,"1.41 fold enrichment (6-mer frequency, TF over GST control)"
same,binding signal,GABPA,"1.4 fold enrichment (6-mer frequency, TF over GST control)"
same,binding signal,ERG,"1.32 fold enrichment (6-mer frequency, TF over GST control)"
same,binding signal,ELF1,"1.3 fold enrichment (6-mer frequency, TF over GST control)"
same,binding signal,EHF,"1.26 fold enrichment (6-mer frequency, TF over GST control)"
same,binding signal,SPI1,"1.29 fold enrichment (6-mer frequency, TF over GST control)"
same,binding signal,SPIB,"1.31 fold enrichment (6-mer frequency, TF over GST control)"
same,binding signal,ELK3,"1.25 fold enrichment (6-mer frequency, TF over GST control)"
